target: SERBP1 (UniProt Q8NC51); assay: cross-linking mass spectrometry; settings: TSTO, in cells

Chain of YWHAG, P61981 (P61981 whole entry): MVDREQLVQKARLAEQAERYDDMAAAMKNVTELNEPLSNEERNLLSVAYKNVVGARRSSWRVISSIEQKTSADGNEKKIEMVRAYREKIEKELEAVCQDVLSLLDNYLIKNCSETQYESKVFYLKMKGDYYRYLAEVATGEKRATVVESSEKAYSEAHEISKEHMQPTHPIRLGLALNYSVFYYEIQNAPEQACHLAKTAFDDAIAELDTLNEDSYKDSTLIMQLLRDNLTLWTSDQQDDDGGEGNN
Chain of YWHAQ, P27348 (P27348 whole entry): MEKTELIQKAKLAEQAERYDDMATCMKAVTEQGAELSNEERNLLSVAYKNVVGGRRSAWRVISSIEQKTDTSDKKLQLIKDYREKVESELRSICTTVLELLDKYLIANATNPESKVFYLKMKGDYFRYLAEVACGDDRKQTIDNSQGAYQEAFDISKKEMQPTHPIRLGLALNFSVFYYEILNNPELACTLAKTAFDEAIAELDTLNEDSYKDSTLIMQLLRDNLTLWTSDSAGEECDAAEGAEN
Chain of YWHAB, P31946 (P31946 whole entry): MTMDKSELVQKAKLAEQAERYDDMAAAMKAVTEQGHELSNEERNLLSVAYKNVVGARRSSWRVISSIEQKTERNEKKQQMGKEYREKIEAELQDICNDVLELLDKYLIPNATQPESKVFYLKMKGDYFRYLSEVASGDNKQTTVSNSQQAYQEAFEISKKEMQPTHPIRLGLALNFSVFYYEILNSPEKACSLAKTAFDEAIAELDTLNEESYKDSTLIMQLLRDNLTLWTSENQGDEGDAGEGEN

| Substance | cross-linked residues |
| --- | --- |
| RPS28, P62857 | K16 - K140 |
| RPL34, P49207 | K115 - K37 |
| RPS15, P62841 | K58 - K327 |
| RPS10, P46783 | K107 - K299 |
| RPS3, P23396 | K108 - K236 |
| RPL23A, P62750 | K30 - K68 |

target: YWHAE (UniProt P62258); assay: cross-linking mass spectrometry; settings: TSTO, in cells
Sequence (P62258 whole entry): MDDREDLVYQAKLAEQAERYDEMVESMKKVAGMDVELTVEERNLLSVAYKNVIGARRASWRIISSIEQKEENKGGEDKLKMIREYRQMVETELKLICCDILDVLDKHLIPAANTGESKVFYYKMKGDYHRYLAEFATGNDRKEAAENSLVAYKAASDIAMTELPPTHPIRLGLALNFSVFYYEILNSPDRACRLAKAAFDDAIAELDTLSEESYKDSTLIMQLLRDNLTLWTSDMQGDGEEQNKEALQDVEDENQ

| Substance | cross-linked residues |
| --- | --- |
| YWHAB, P31946 | K70 - K12 |
| YWHAQ, P27348 | K68 - K12 |
| YWHAG, P61981 | K69 - K12 |
